Data: the supplement of paper PMC9694430

Tests used:
Experiment in all cases: thermal shift delta Tm vs DMSO control; higher = stronger stabilization (binding)
Conditions in all cases: 12.5 µM; protein concentration 2 µM
LOC_OS02G45750-cb003 = test system: LOC_OS02G45750-cb003
Procedure, shortened: (§1)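 Rice kinase domain constructs were expressed in E. coli, purified, and tested by differential scanning fluorimetry with compound added in DMSO. Each well of a 96-well plate held 19.5 μl of 2 μM kinase in 100 mM potassium phosphate pH 7.5, 150 mM NaCl, 10% glycerol and 5 × SYPRO Orange, and fluorescence was read from 25°C to 95°C at 0.05°C/s. The melting temperature shift is the mean of triplicates, taken against protein with DMSO alone after Boltzmann fitting.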

LOC_OS02G54510-cb004 = test system: LOC_OS02G54510-cb004
Procedure, shortened: as §1

LOC_OS03G04050-cb001 = test system: LOC_OS03G04050-cb001
Procedure, shortened: as §1

LOC_OS03G12390-cb001 = test system: LOC_OS03G12390-cb001
Procedure, shortened: as §1

LOC_OS03G27990-cb004 = test system: LOC_OS03G27990-cb004
Procedure, shortened: as §1

LOC_OS03G50450-cb001 = test system: LOC_OS03G50450-cb001
Procedure, shortened: as §1

LOC_OS03G50810-cb003 = test system: LOC_OS03G50810-cb003
Procedure, shortened: as §1

LOC_OS04G35114-cb001 = test system: LOC_OS04G35114-cb001
Procedure, shortened: as §1

LOC_OS04G38480-cb003 = test system: T1, LOC_OS04G38480-cb003
T1 sequence (whole entry): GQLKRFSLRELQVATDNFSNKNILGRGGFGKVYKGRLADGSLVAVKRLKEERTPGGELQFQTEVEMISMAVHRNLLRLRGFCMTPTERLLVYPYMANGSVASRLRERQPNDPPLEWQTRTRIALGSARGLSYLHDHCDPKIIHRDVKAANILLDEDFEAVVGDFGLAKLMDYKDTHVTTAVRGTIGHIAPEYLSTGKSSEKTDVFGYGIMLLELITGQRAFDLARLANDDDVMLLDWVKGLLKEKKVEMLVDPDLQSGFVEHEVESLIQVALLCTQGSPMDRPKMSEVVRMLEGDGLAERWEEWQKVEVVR
Procedure, shortened: as §1

LOC_OS04G41100-cb001 = test system: T2, LOC_OS04G41100-cb001
T2 sequence (whole entry): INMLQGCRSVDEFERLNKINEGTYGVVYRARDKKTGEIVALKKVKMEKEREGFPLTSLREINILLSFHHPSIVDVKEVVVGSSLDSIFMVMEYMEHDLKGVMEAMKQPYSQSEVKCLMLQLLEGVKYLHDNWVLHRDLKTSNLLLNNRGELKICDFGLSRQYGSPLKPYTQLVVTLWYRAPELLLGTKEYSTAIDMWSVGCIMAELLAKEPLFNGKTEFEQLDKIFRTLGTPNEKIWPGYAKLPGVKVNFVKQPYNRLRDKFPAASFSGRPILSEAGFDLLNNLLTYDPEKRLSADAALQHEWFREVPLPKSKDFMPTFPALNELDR
Procedure, shortened: as §1

Structure (SMILES) | thermal shift delta Tm (LOC_OS02G45750-cb003) | thermal shift delta Tm (LOC_OS02G54510-cb004) | thermal shift delta Tm (LOC_OS03G04050-cb001) | thermal shift delta Tm (LOC_OS03G12390-cb001) | thermal shift delta Tm (LOC_OS03G27990-cb004) | thermal shift delta Tm (LOC_OS03G50450-cb001) | thermal shift delta Tm (LOC_OS03G50810-cb003) | thermal shift delta Tm (LOC_OS04G35114-cb001) | thermal shift delta Tm (LOC_OS04G38480-cb003) | thermal shift delta Tm (LOC_OS04G41100-cb001)
CC1Oc2cc(cnc2N)-c2c(nn(C)c2C#N)CN(C)C(=O)c2ccc(F)cc21 (stereo not given) | 1.05 °C | 0.8 °C | 0.3 °C | 6.42 °C | 0.12 °C | -0.13 °C | 0.66 °C | 0.69 °C | 2.3 °C | 0.38 °C
Cc1nc(-c2cn3c(n2)-c2ccc(-c4cnn(C(C)(C)C(N)=O)c4)cc2OCC3)n(C(C)C)n1 [Taselisib (GDC 0032)] | 1.34 °C | 0.17 °C | 0.54 °C | -0.31 °C | 0.3 °C | 0.34 °C | -0.05 °C | 0.68 °C | 0.83 °C | 0.38 °C
CNC(=O)c1cc(Oc2ccc(NC(=O)Nc3ccc(Cl)c(C(F)(F)F)c3)cc2)ccn1 [Sorafenib] | 4.5 °C | 1.47 °C | 0.48 °C | 1.7 °C | 0.3 °C | 1.22 °C | 1.02 °C | 1.71 °C | 3.55 °C | 0.99 °C
Cc1cc(Nc2cc(N)ncn2)c(=O)n2c1C(=O)NC21CCCCC1 | 0.8 °C | 0.09 °C | 0.28 °C | 0.13 °C | 0.19 °C | 0.47 °C | 0.4 °C | 0.45 °C | 0.09 °C | 0.53 °C
CN1CCN(Cc2ccc(-c3cnc4[nH]cc(-c5ccc6[nH]ccc6c5)c4c3)cc2)CC1 | 17.2 °C | 1.09 °C | 0.85 °C | 4.74 °C | 10.8 °C | 3.95 °C | 7.6 °C | 14.9 °C | 6.36 °C | 3.3 °C
CC1=C(C(=O)Nc2cc3cn[nH]c3cc2F)C(c2ccc(C(F)(F)F)cc2)CC(=O)N1 (stereo not given) | 0.16 °C | 0.13 °C | 0.03 °C | 0.32 °C | -0.07 °C | 0.15 °C | 0.56 °C | 0.15 °C | 0 °C | 0.48 °C
Nc1nc2cc(-c3ccc4ncc(C(=O)N5CCOCC5)n4c3)ccc2o1 [Serabelisib (INK-1117,MLN-1117,TAK-117)] | 1.65 °C | 0.12 °C | 0.57 °C | 0.22 °C | 0.37 °C | 0.93 °C | 0.42 °C | 1.85 °C | 0.6 °C | 0.51 °C
C=CC(=O)N1CCC[C@@H](n2nc(-c3ccc(Oc4ccccc4)cc3)c3c(N)ncnc32)C1 | 1.46 °C | 1.25 °C | 0.88 °C | 0.1 °C | 0.51 °C | 1.39 °C | 1.07 °C | 3.03 °C | 1.2 °C | 0.37 °C
Cc1nc(Nc2n[nH]c3c2CN(C(=O)N[C@H](CN(C)C)c2ccccc2)C3(C)C)c2sccc2n1 | 0.94 °C | 0.82 °C | 0.62 °C | 3.19 °C | 0.55 °C | 0.78 °C | 1.44 °C | 3.07 °C | 0.43 °C | 0.63 °C
O=C(Nc1ccc(-c2ccnc(Nc3ccc(N4CCOCC4)cc3)n2)cc1)C1CCCN1 (stereo not given) | 0.77 °C | 0.47 °C | 0.4 °C | 1.05 °C | 0.29 °C | 0.37 °C | 0.83 °C | 2.26 °C | 1 °C | 0.45 °C
COc1cc2c(N3CCN(C(=O)Nc4ccc(OC(C)C)cc4)CC3)ncnc2cc1OCCCN1CCCCC1 [Tandutinib (MLN518)] | 1.37 °C | 0.74 °C | 0.9 °C | 0.38 °C | 0.28 °C | 0.42 °C | 0.95 °C | 1.58 °C | 1.79 °C | 0.92 °C
